Test results from PubChem BioAssay (Tox21).
Calls of active or inactive are those of the source. The call rests on the fitted dose curve; in most records, active means well fitted inhibition curve with a large enough effect in the repeat runs (not every such curve was filed as active); inconclusive means weak or mixed curves; inactive means flat fitted curve, though single readings scatter.

target: Thyrotropin-releasing hormone receptor (Homo sapiens) (UniProt P34981); assay: qHTS assay to identify small molecule antagonists of the thyrotropin-releasing hormone receptor (TRHR) signaling pathway (AID 1346877); details: TRHR-HEK293, TRH-induced calcium fluorescence, antagonist mode; series mostly up to 51.3 µM; activity, negative = inhibition: at the top concentration
Sequence (P34981 whole entry, looked up): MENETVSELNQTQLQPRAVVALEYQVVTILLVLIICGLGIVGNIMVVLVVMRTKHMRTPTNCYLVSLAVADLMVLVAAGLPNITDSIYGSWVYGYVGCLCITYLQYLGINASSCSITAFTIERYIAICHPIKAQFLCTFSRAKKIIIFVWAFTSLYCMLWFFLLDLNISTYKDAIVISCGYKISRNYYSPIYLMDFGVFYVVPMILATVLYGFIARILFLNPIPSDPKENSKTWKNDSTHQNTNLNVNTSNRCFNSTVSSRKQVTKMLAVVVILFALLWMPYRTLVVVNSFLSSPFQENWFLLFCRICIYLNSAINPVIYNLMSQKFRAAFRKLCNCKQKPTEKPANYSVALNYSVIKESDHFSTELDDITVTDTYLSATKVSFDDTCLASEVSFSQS
Text: National Center for Advancing Translational Sciences [NCATS]
NIH Chemical Genomics Center [NCGC]
U.S. Environmental Protection Agency [EPA]
National Institutes of Environmental Health Sciences [NIEHS]
National Toxicology Program [NTP]
U.S. Food and Drug Administration [FDA]
Thyrotropin-releasing hormone (TRH) receptor (TRHR) is a G-protein-coupled receptor which binds the tripeptide thyrotropin releasing hormone. TRHR is found in the brain and, when bound by TRH, acts (through phospholipase C) to increase intracellular inositol trisphosphate. It plays a crucial role in the anterior pituitary where it controls the synthesis and secretion of thyroid stimulating hormone and prolactin. The TRHR-Hek293 assay is a cell-based assay, and it has the potential to screen G protein-coupled receptors. A compound/drug can either activate (agonist) or suppress (antagonist) GPCRs that can be monitored by levels of intracellular calcium. In this assay, the Tox21 10K compound library was screened to identify potential TRHR antagonists.
Tox21 Assay Protocol Summary:
The TRHR-Hek293 cells were dispensed at 1500cells/4uL/well in 1536-well black-clear bottom plates using a Multidrop dispenser. After the assay plates were incubated at a 37 C/5% CO2 incubator for 18 hours, 4 uL of Dye-Loading Solution was added to each well. The plates were incubated at 37 C for 2 hours. For agonist mode, 23 nL of compounds dissolved in DMSO, positive controls or DMSO only was transferred to the assay plate by a pin tool. The fluorescence intensity in the plates was measured using FDSS 7000EX kinetic plate reader for 3 min at 1 sec intervals. For antagonist mode, 23 nL of compounds dissolved in DMSO, positive controls or DMSO only was transferred to the assay plate by a pin tool. After 5 min incubation at room temperature, 1 uL of TRH was added on the top of the cell/compound mixtures to achieve a final agonist concentration of 1 nM. The fluorescence intensity in the plates was measured using FDSS 7000EX kinetic plate reader for 3 min at 1 sec intervals. Each test compound was measured at 15 concentrations and in triplicates.
On the % scale 0 is the no-effect control and ±100 the full control effect; potency means the concentration at half of the fitted maximal effect.

Row | Structure (SMILES) | activity, negative = inhibition | Potency
1 | Oc1cccc2c(O)cccc12 | 7.04% (inactive) | –
2 | CC/C(=C(/c1ccc(O)cc1)c1ccc(OCCN(C)C)cc1)c1ccccc1 | -16.3% [at 23.6 µM] (inactive) | –
3 | CCCCCCCCCC[N+](C)(CCCCCCCCCC)CCC[Si](OC)(OC)OC | -0.544% (inactive) | –
4 | O=C(O)CN(CCCN(CC(=O)O)CC(=O)O)CC(=O)O | -1.06% [at 10.5 µM] (inactive) | –
5 | Cc1cccc(C)c1C | 3.06% (inactive) | –
6 | CC(CC(C)(C)C)CC(C)(C)CC(C)(C)C (stereo not given) | -6.91% [at 23.6 µM] (inactive) | –
7 | CCCCCCCCCCCC(=O)Cl | -5.08% (inactive) | –
8 | CCc1cccc(CC)c1 | -2.8% (inactive) | –
9 | CCCCCCCCc1ccc(Nc2ccc(CCCCCCCC)cc2)cc1 | -2.89% [at 23.6 µM] (inactive) | –
10 | O=C1OC(=O)c2cc(-c3ccc4c(c3)C(=O)OC4=O)ccc21 | 2.17% (inactive) | –
11 | CN(C)CCOc1ccc(/C(=C(/CCCl)c2ccccc2)c2ccccc2)cc1 | -16.2% (inactive) | –
12 | CC(C)(C)c1cc(CCC(=O)OCCSCCOC(=O)CCc2cc(C(C)(C)C)c(O)c(C(C)(C)C)c2)cc(C(C)(C)C)c1O | -0.564% [at 23.6 µM] (inactive) | –
13 | CN(C/C=C/c1ccccc1)Cc1cccc2ccccc12 | 0.335% [at 23.6 µM] (inactive) | –
14 | C=C[Si](C)(C)Cl | 2.56% [at 4.65 µM] (inactive) | –
15 | CC1(C)[C@H]2CC[C@]1(C)C(=O)C2 | -0.0506% (inactive) | –
16 | COc1cc(/C=C/C(=O)CC(=O)/C=C/c2ccc(O)c(OC)c2)ccc1O | -13% (inactive) | –
17 | c1ccc2cc3c4ccccc4c4ccccc4c3cc2c1 | 0.333% (inactive) | –
18 | CCc1c(C)cc(N)c(CC)c1N | 0.85% (inactive) | –
19 | CC(C)=NNC(N)=S | 0.0652% (inactive) | –
20 | Cc1ccc(C=O)cc1 | 0.121% [at 23.6 µM] (inactive) | –

Row | Structure (SMILES) | activity, negative = inhibition | Potency
21 | O=C(CCCCCCCCc1cccnc1)N1CCC(C=C(c2ccccc2)c2ccccc2)CC1 | -1.46% (inactive) | –
22 | O=C1OC2(c3ccccc31)c1ccc(O)c(Br)c1Oc1c2ccc(O)c1Br | – | 1.2 µM (active)
23 | Nc1cc([N+](=O)[O-])cc(Cl)c1O | 0.259% (inactive) | –
24 | C=CC(=O)O[C@H]1C[C@@H]2CC[C@@]1(C)C2(C)C | -0.344% (inactive) | –
25 | Cc1ccc(N=Nc2c(O)ccc3ccccc23)c(C)c1 | -0.495% [at 23.6 µM] (inactive) | –
26 | Oc1ccc2c(c1)CCC2 | 2.79% (inactive) | –
27 | O=C1CCCCCCCCCCCCCC1 | -0.505% (inactive) | –
28 | C=Cc1ccc(O)c(OC)c1 | 2.21% (inactive) | –
29 | CC1=C(/C=C/C(C)=C/C=C/C(C)=C\C(=O)O)C(C)(C)CCC1 | -7.16% (inactive) | –
30 | CCOC(=O)OC(=O)OCC | -2.46% (inactive) | –
31 | Cn1c(=O)[nH]c2ncn(C)c2c1=O | 0.678% (inactive) | –
32 | CCN(CC)c1ccc(C=O)cc1 | -3.89% (inactive) | –
33 | CC(C)(C)C1=CC(=O)C(C(C)(C)C)=CC1=O | -10.1% [at 23.6 µM] (inactive) | –
34 | CC(C)(c1ccc(Oc2ccc(N)cc2)cc1)c1ccc(Oc2ccc(N)cc2)cc1 | -3.64% (inactive) | –
35 | CCn1c2ccccc2c2ccccc21 | -4.19% (inactive) | –
36 | CN(C[C@@H](CC[N+]12CCC(C3CCCCC3)(CC1)CC2)c1ccc(Cl)c(Cl)c1)C(=O)c1cc(C(F)(F)F)cc(C(F)(F)F)c1 | -3.36% (inactive) | –
37 | CN[C@H]1CC[C@@H](c2ccc(Cl)c(Cl)c2)c2ccc(S(N)(=O)=O)cc21 | -17.2% (inactive) | –
38 | COc1cc(C(C)C)ccc1C | -0.302% [at 10.5 µM] (inactive) | –
39 | Clc1nc(C(Cl)(Cl)Cl)c(Cl)c(Cl)c1Cl | -10.5% (inactive) | –
40 | Cc1c(Cl)c(=O)oc2cc(O)ccc12 | 0.663% (inactive) | –
